Compound activity as filed in PubChem.
Most compounds without a hit are left out; they make up all but 4.2% or so of the library.
hcDAF-12 act: activates DAF-12 receptor from parasite H. contortus. HEK293 hcDAF-12 lit1-tk-luc reporter, luminescence; 0% DMSO, 100% Δ7-dafachronic acid. activation, % at 6.8 µM. 370,000 tested, 1.4% active. AID 652067;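 active means activation above the mean of all tested compounds plus 3 SD, cut at about 5.5% in these data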;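 further: 100% = response to 3 µM Δ7-dafachronic acid high control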
DAX1 inh: inhibitors of DAX1 repression of SF-1 activated StAR promoter. HEK293T StAR-luciferase reporter, SF-1/DAX-1 repression relief. inhibition, % at 6.8 µM. 370,000 tested, 1.1% active;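 active means inhibition above the mean over all tested compounds plus 3 SD, cut at about 3.6% in these data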;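 further: 0% = DAX-1 cells with DMSO and 100% = cells lacking DAX-1 with DMSO; higher inhibition means more luminescence from relief of DAX-1 repression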
hgDAF12 agonist: hgDAF-12 agonism, primary luciferase screen. HEK293 GAL4-hgDAF12 UAS-luciferase reporter, agonist luminescence; normalized to butyrate control. activation, % at 6.8 µM. 370,000 tested, 1.8% active. AID 687014;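 active means activation above a cutoff set at the mean of all screened compounds plus 3 SD, cut at about 10% in these data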;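 further: 0% = DMSO wells and 100% = sodium butyrate wells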
ssDAF12 agonist: S. stercoralis DAF-12 activation, primary screen; HEK293 ssDAF-12/GRIP1 lit1-tk-luc reporter, luminescence; % of 3 µM dafachronic acid response; activation, % at 6.8 µM; 370,000 tested, 1% active;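 active means activation above the mean over all tested compounds plus 3 SD, cut at about 0.9% in these data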;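 further: 0% = DMSO-only wells and 100% = 3 µM delta7-dafachronic acid wells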
Wnt act: activators of Wnt/beta-catenin signaling; Wnt/beta-catenin reporter cell assay, activator, plate reader; activation, % at 9.35 µM; 300,000 tested, 1.2% active; AID 743398; in the data active means activation above about 30%, passing the limit was not always enough; inconclusive means no clear call, values can overlap the other calls;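 further: 0% = neutral control wells and 100% = positive control wells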
esBAF inh: inhibitors of esBAF chromatin remodeling in mouse ES cells. 350,000 tested, 2% active. reporter increase, % at 12.5 µM. Bmi1-luciferase knock-in reporter, 24 h; 100% = twice the neutral-well signal; in the data active means activation above about 40%; inconclusive means no clear call, values can overlap the other calls;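 further: 0% = median of the plate's neutral control wells and 100% = double that signal; a rise in the Bmi1 reporter signal indicates esBAF inhibition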
esBAF Ring1 qPCR: de-represses Ring1 in mouse ESCs, confirming esBAF inhibition. shares compounds with esBAF inh. mouse ESC E14, Ring1 mRNA RT-qPCR fold change. fold change at 33 µM. 550 tested, under 10 active;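 active means Ring1 gene expression raised more than 2-fold over untreated cells in both replicates at either tested dose; inconclusive means only one replicate above 2-fold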;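 further: Ring1 transcript normalised to actin housekeeping signal by TaqMan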
esBAF Fgf4 qPCR: confirmation of esBAF inhibitors: Fgf4 repression in mouse ESCs | shares compounds with esBAF inh | mouse ESC E14, Fgf4 mRNA qPCR fold change; hits give low values | Fgf4 expression fold change at 33 µM | 550 tested, 4% active | AID 743177;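 active means Fgf4 expression under 0.8 fold of control in both repeat measurements at one or both tested doses; inconclusive means under 0.8 fold in just a single repeat measurement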;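 further: Fgf4 transcript normalised to actin in duplex TaqMan qPCR; cells exposed to compound for 24 h before lysis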
esBAF Bmi1 qPCR: confirmation of esBAF inhibitors: Bmi1 de-repression in mouse ESCs. fold change at 33 µM. 550 tested, under 10 active. shares compounds with esBAF inh. mouse ESE14 ES cells, Bmi1 mRNA qPCR fold; hits give high values;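 active means Bmi1 expression fold change above 6 at either tested concentration, seen in replicate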;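 further: higher fold means more Bmi1 de-repression and stronger esBAF inhibition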
A549 tox SP: kills or reduces viability of A549 cells; AID 743188; cell viability change % (negative = cytotoxic), % at 25 µM, hits read low; shares compounds with esBAF inh; 550 tested, under 10 active; A549 cytotoxicity, plate reader; call rule not given here
HepG2 tox SP: kills or reduces viability of HepG2 cells | shares compounds with esBAF inh | HepG2 cytotoxicity, plate reader; hits give low values | activity change, negative = inhibition, % at 25 µM | 550 tested, 4% active | AID 743189; in the data active means activity change below about -50%
HEK293 cytotox SP: HEK293 cell cytotoxicity at single point | shares compounds with esBAF inh | plate reader | activity change, negative = inhibition, % at 25 µM, hits read low | 550 tested, 3% active | AID 743190; in the data active means activity change below about -38%, passing the limit was not always enough
* hit, by the source's call; ? = inconclusive; . = not tested or not shown.

SMILES	hcDAF-12 act	DAX1 inh	hgDAF12 agonist	ssDAF12 agonist	Wnt act	esBAF inh	esBAF Ring1 qPCR	esBAF Fgf4 qPCR	esBAF Bmi1 qPCR	A549 tox SP	HepG2 tox SP	HEK293 cytotox SP
C[C@@H]1CN([C@@H](C)CO)C(=O)Cc2cc(NC(=O)C3CCCCC3)ccc2O[C@H]1CN(C)S(C)(=O)=O	.	.	.	.	.	0	.	.	.	.	.	.
O=C(CNC(=O)c1ccco1)Nc1ccc(Cl)cc1	1	0	3	-1	17	39	.	.	.	.	.	.
CSc1ncccc1C(=O)OCC(=O)c1ccc(C)s1	-2	1	-2	-1	16	58*	.	.	.	.	.	.
c1ccc(CCNc2nc3ccccc3s2)cc1	1	0	5	-1	.	55*	1.2	1	1.8	-9	-1	-23
Cn1c(/C=C/c2ccc(Br)cc2)nc2ccccc2c1=O	2	1	4	-1	17	74*	1.3	?	1.6	6	6	9
O=C(Nc1nnc(SCc2ccccc2)s1)c1cccs1	0	0	0	-1	8	?	.	.	.	.	.	.
CCC(=O)N1[C@H](CO)[C@H]2c3ccccc3N(C(=O)c3ccc4c(c3)OCO4)C[C@H]21	.	.	.	.	.	1	.	.	.	.	.	.
O=C(c1cccs1)N(C(=O)c1cccs1)c1ccc(Br)cn1	3	1	10	0	56*	65*	0.73	0.97	1.6	-9	-37	-6
O=C(NC1CCCCC1)c1ccc2ccccc2c1O	1	3	1	0	0	83*	1.1	0.73*	1.9	-13	9	-50*
Cc1noc(C)c1NC(=O)N(C)C[C@@H]1Oc2ccc(NC(=O)Nc3ccc(F)cc3)cc2CC(=O)N([C@@H](C)CO)C[C@H]1C	.	.	.	.	.	-2	.	.	.	.	.	.
CCOC(=O)c1nn(-c2ccc(C)cc2)cc1O	3	3	10	0	.	3	.	.	.	.	.	.
CCNC(=O)C[C@@H]1CC[C@@H]2[C@H](COc3ccc(NC(=O)c4ccc(C(F)(F)F)cc4)cc3C(=O)N2C)O1	.	.	.	.	.	-4	.	.	.	.	.	.
Clc1ccc(-c2cn3cccnc3n2)cc1Cl	0	1	6	0	17	73*	1	1.3	0.92	12	-25	3
C[C@H](CO)N1C[C@H](C)[C@H](CN(C)CC2CC2)Oc2cc(C#CC3CC3)ccc2S1(=O)=O	.	.	.	.	.	8	.	.	.	.	.	.
O=C(Nc1cccc(O)c1)c1ccc(Br)cc1	3	2	8	-1	.	57*	1	1.1	1.3	-7	-11	-18
O=C(NC1CCCCCCC1)c1c(O)c2ccccc2[nH]c1=O	1	1	0	-1	.	91*	1.1	0.92	1.3	-6	18	-18
COc1ccc(CCC(=O)N2CCc3ccccc32)cc1	2	1	10	0	20	63*	1.1	0.91	1.4	-5	-2	-11
CN(C)C(=O)C[C@H]1C[C@H]2c3cc(NC(=O)c4ccc5c(c4)OCO5)ccc3O[C@H]2[C@@H](CO)O1	.	.	.	.	.	14	.	.	.	.	.	.
C[C@H](NC(=O)C[C@H]1CC[C@H](NC(=O)c2cccnc2)[C@@H](CO)O1)c1ccccc1	.	.	.	.	.	-3	.	.	.	.	.	.
CCCC#Cc1ccc2c(c1)O[C@H](CN(C)Cc1ccc3c(c1)OCO3)[C@H](C)CN([C@H](C)CO)S2(=O)=O	.	.	.	.	.	-12	.	.	.	.	.	.
CC(C)Cc1ccc(-c2ccc3nccn3c2)cc1	-2	2	6	-1	15	66*	1.2	?	2	-5	-17	0
CCCS(=O)(=O)Nc1cccc(-c2nc3cccnc3s2)c1	1	0	6	-1	-4	15	.	.	.	.	.	.
Cc1ccc(CNC(=O)c2ccc(Cn3cc(-c4ccc(C)cc4)nc3-c3ccncc3)cc2)cc1	0	1	6	-1	47*	99*	1.4	1	1.9	-9	21	-14
Cc1c(Cl)cccc1NC(=O)c1cc(C2CC2)on1	0	1	9	0	7	67*	1.5	1	1.5	-4	-13	-13
CN(Cc1nccs1)C(=O)c1ccc2nc(Cc3ccccc3F)oc2c1	2	3	10	0	26	67*	1.2	0.94	1.4	-6	-18	-12
SMILES	hcDAF-12 act	DAX1 inh	hgDAF12 agonist	ssDAF12 agonist	Wnt act	esBAF inh	esBAF Ring1 qPCR	esBAF Fgf4 qPCR	esBAF Bmi1 qPCR	A549 tox SP	HepG2 tox SP	HEK293 cytotox SP
O=C(/C=C/c1ccccc1)NC(=S)Nc1ncccn1	-2	0	-2	-1	1	.	.	.	.	.	.	.
CC1(C)CNC(=O)c2sc(NC(=O)c3ccccc3)nc2C1	3	1	5	-1	0	84*	1.1	1	1.5	-2	-26	-24
CN(Cc1nccn1C)C(=O)c1ccc2nc(Cc3ccccc3F)oc2c1	3	1	13*	-1	15	65*	0.78	0.85	1.5	-16	-47	-26
CCN(CC)C(=O)OCc1c(-c2ccccc2)ncc2ccccc12	2	0	7	-1	?	106*	0.92	?	2	-2	-2	-4
COc1cc2[nH]c(C(=O)N3CCc4ccccc43)cc2c(OC)c1OC	1	0	6	0	19	58*	0.94	1.1	2.1	4	1	-4
C[C@@H]1CN([C@H](C)CO)C(=O)c2cc(NC(=O)Cn3cnnn3)ccc2O[C@@H]1CN(C)C(=O)Nc1ccccc1	.	.	.	.	.	2	.	.	.	.	.	.
CC(=O)Oc1ccc2cc(-c3ccccc3)c(=O)oc2c1	0	0	1	-1	15	60*	1.3	0.89	1.6	-14	-7	3
CC(C)(O)c1cc2ccc(C#Cc3ccsc3)cc2c(=O)o1	0	0	3	-2	29	71*	1.3	0.84	2.3	-3	-19	-11
COc1ccc(-c2coc3cc(OC)cc(O)c3c2=O)cc1	1	2	10	-1	.	.	.	.	.	.	.	.
